Holding throughout (test): NCI-60 one-dose screen, 48 h (100 = growth as untreated, 0 = no growth, -100 = all killed)
One assay concerns SK-MEL-2 melanoma. The settings on record: 10 µM unless noted.
The next assay concerns EKVX NSCLC. The settings on record: 10 µM unless noted.
A further assay relates to SN12C renal. To be noted: 10 µM unless noted.
A further assay has as its system TK-10 renal. The settings on record: 10 µM unless noted.
A further assay relates to ACHN renal. To be noted: 10 µM unless noted.
Another assay concerns CAKI-1 renal. The settings on record: 10 µM unless noted.
The next assay relates to A498 renal. To be noted: 10 µM.
For a further assay, the system named is HL-60(TB) leukemia. To be noted: 10 µM unless noted.
For another assay, the system named is CCRF-CEM leukemia. To be noted: 10 µM unless noted.
The test system of the next assay is MOLT-4 leukemia. To be noted: 10 µM unless noted.
For the next assay, the system named is SR leukemia. The settings on record: 10 µM unless noted.
The test system of the next assay is RPMI-8226 leukemia. To be noted: 10 µM unless noted.
The test system of another assay is OVCAR-8 ovarian. The settings on record: 10 µM unless noted.
For a further assay, the system named is OVCAR-5 ovarian. The settings on record: 10 µM unless noted.
The next assay deals with OVCAR-4 ovarian. To be noted: 10 µM unless noted.
In the next assay the test system is SK-OV-3 ovarian. To be noted: 10 µM unless noted.
Another assay relates to IGROV1 ovarian. The settings on record: 10 µM unless noted.
A further assay deals with OVCAR-3 ovarian. To be noted: 10 µM unless noted.
The subject of a further assay is HS 578T breast. To be noted: 10 µM unless noted.
The subject of a further assay is UO-31 renal. The settings on record: 10 µM unless noted.

The panel holds about 83,000 compounds, 20% with a hit somewhere; the sample as a whole holds those more often.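 Step 1: grow cells in 96-well plates. Step 2: add test compound at a single concentration. Step 3: incubate 48 h. Step 4: record percent growth.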 Unmarked numbers belong to inactive results. Active and inactive are the calls of the source. How the source made its calls: active means growth percent below 10; inactive means the rest.

The values below come from PubChem BioAssay (NCI).

As to `CCC(CC)CC1(C)CC2(C)CCOC2OO1` (centres undefined), the growth in the assay with SK-MEL-2 melanoma is 94.9%; in the assay on EKVX NSCLC it was 103%; with SN12C renal it was 102%; in the assay with TK-10 renal, 98%; with ACHN renal, 111%; in the assay on CAKI-1 renal it was 95.7%. In addition, the growth in the assay with A498 renal is 90.8%; with HL-60(TB) leukemia it was 111%; in the assay on CCRF-CEM leukemia, 103%; in the assay with MOLT-4 leukemia it was 113%; in the assay with SR leukemia, 113%; with RPMI-8226 leukemia it was 103%. Also, the growth is 102% in the assay on OVCAR-8 ovarian; 113% in the assay on OVCAR-5 ovarian; 95.4% in the assay with OVCAR-4 ovarian; 111% in the assay with SK-OV-3 ovarian; 114% in the assay on IGROV1 ovarian; 115% with OVCAR-3 ovarian. Also, in the assay with HS 578T breast, the growth was 92.6%.

For the compound `COc1ccc(C(O)(C(=O)O)c2ccc(OC)cc2)cc1`, the growth is 78.8% in the assay with SK-MEL-2 melanoma; 85% in the assay with EKVX NSCLC; 87.6% in the assay with UO-31 renal; 88.2% in the assay on TK-10 renal; 85.8% in the assay on ACHN renal; 100% in the assay on CAKI-1 renal. The growth is 95.3% in the assay with A498 renal; 96.9% with HL-60(TB) leukemia; 79.8% in the assay on CCRF-CEM leukemia; 87.1% in the assay with MOLT-4 leukemia; 102% in the assay with SR leukemia; 93.3% in the assay with OVCAR-8 ovarian. Besides, the growth in the assay with OVCAR-5 ovarian is 103%; in the assay on OVCAR-4 ovarian, 97.8%; in the assay with SK-OV-3 ovarian, 99.1%; in the assay on IGROV1 ovarian, 87.5%; with OVCAR-3 ovarian, 106%; in the assay on HS 578T breast, 94.6%.

In the case of `O=C1C2C(C(=O)[N]1[Hg][c]1ccccc1)C1(Cl)C(Cl)=C(Cl)C2(Cl)C1(Cl)Cl` (centres undefined), the growth is 50.8% in the assay with SK-MEL-2 melanoma; -7.36% (active) in the assay with EKVX NSCLC; -71.7% (active) in the assay with SN12C renal; -95.9% (active) in the assay on TK-10 renal; -98.5% (active) with ACHN renal; -87.5% (active) in the assay with CAKI-1 renal. Also, the growth in the assay on A498 renal was 32.8%; in the assay with HL-60(TB) leukemia, -18.4% (active); in the assay with CCRF-CEM leukemia, -23.8% (active); in the assay with MOLT-4 leukemia, -2.76% (active); with SR leukemia, -23.6% (active); with OVCAR-8 ovarian, -47.4% (active). Further, the growth in the assay with OVCAR-5 ovarian is 73%; in the assay on OVCAR-4 ovarian, 5.55% (active); with SK-OV-3 ovarian, 62.1%; in the assay on IGROV1 ovarian, -39.3% (active); in the assay on OVCAR-3 ovarian, -85.5% (active); in the assay on HS 578T breast it was -14.1% (active).

In the case of `C1CCC([PH+](C2CCCCC2)C2CCCCC2[PH+](C2CCCCC2)C2CCCCC2)CC1.[Au].[CH-]1CCCCC1CC1CCCC[N-]1` (centres undefined), the growth in the assay with SK-MEL-2 melanoma is -55.7% (active); in the assay on EKVX NSCLC, -61.9% (active); with SN12C renal, -32% (active); with TK-10 renal, -43.4% (active); in the assay with ACHN renal, -72.5% (active); in the assay with CAKI-1 renal it was -31.3% (active). The growth is -12.5% (active) in the assay with CCRF-CEM leukemia; 0.501% (active) with MOLT-4 leukemia; 1.21% (active) with SR leukemia; -8.82% (active) in the assay on RPMI-8226 leukemia; 5.9% (active) in the assay with OVCAR-8 ovarian; -37.2% (active) in the assay on OVCAR-5 ovarian. Moreover, the figures for the growth in the assay on SK-OV-3 ovarian, in the assay on IGROV1 ovarian and in the assay with OVCAR-3 ovarian were -70.5% (active), -29.4% (active) and -86.5% (active), respectively.

As to `COc1cc2c(cc1OCc1ccccc1)C(CC(C)C)=[N+](C)CC2`, the growth with SK-MEL-2 melanoma is 82.1%; with EKVX NSCLC, 68.6%; with UO-31 renal it was 87.9%; with TK-10 renal, 94%; in the assay on ACHN renal it was 99.2%; in the assay with CAKI-1 renal, 96.2%. The growth with A498 renal is 95.9%; with HL-60(TB) leukemia it was 73%; in the assay with CCRF-CEM leukemia, 73.1%; with MOLT-4 leukemia it was 91.8%; in the assay on SR leukemia, 89.9%; in the assay with RPMI-8226 leukemia, 56.4%. Also, the growth with OVCAR-8 ovarian is 73.5%; in the assay with OVCAR-5 ovarian it was 93%; in the assay with OVCAR-4 ovarian it was 71.5%; with SK-OV-3 ovarian, 93.1%; in the assay on OVCAR-3 ovarian, 65.7%; with HS 578T breast it was 83.1%.

Consider `CCCC(C)C1(CC)C(=O)NC(=O)N(C)C1=O` (centres undefined), for which the growth with SK-MEL-2 melanoma is 85.4%; in the assay on EKVX NSCLC, 105%; in the assay on UO-31 renal it was 82.3%; in the assay on TK-10 renal it was 92.6%; with ACHN renal, 107%; with CAKI-1 renal, 95.7%. In addition, the growth is 91.8% with A498 renal; 93.9% with CCRF-CEM leukemia; 101% with MOLT-4 leukemia; 95% in the assay with SR leukemia; 103% in the assay with RPMI-8226 leukemia; 98.8% in the assay with OVCAR-8 ovarian. In addition, the growth with OVCAR-5 ovarian is 109%; in the assay on OVCAR-4 ovarian it was 108%; in the assay with SK-OV-3 ovarian it was 89.3%; with IGROV1 ovarian it was 96.6%; in the assay on OVCAR-3 ovarian, 108%; with HS 578T breast it was 99.4%.

As to `COC(=O)[C@@H](C)C[C@H](Cc1ccccc1)NC(=O)c1csc([C@@H](C[C@H](C(C)C)N(C)C(=O)[C@@H](NC(=O)[C@H]2CCCCN2C)C2CC2)OC(C)=O)n1`, the growth is 5.26% (active) in the assay with SK-MEL-2 melanoma; 42.3% in the assay with EKVX NSCLC; 43.5% in the assay on SN12C renal; 38.6% with TK-10 renal; 19.6% with ACHN renal; 36.9% with CAKI-1 renal. The growth was 2.41% (active) in the assay with A498 renal; -26.3% (active) with HL-60(TB) leukemia; 7.66% (active) in the assay with CCRF-CEM leukemia; 15.3% with MOLT-4 leukemia; 2.03% (active) in the assay on SR leukemia; 34.9% in the assay on RPMI-8226 leukemia. The growth was 73% with OVCAR-5 ovarian; 57.4% in the assay on OVCAR-4 ovarian; 21.9% with SK-OV-3 ovarian; 30.8% in the assay with IGROV1 ovarian; -4.55% (active) in the assay on OVCAR-3 ovarian; 35.7% in the assay with HS 578T breast.
